High-throughput results: PubChem BioAssay, several laboratories
Rv3671c inh = Rv3671c serine protease inhibitors, primary screen, biochemical, fluorescence polarization, M. tuberculosis H37Rv. P9WHR9. AID 2606, 2010. inhibition, % at 5.96 µM. hit rate 0.048% among 320,000; in the data active = inhibition above about 38%;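 note: extracellular domain of Rv3671c used as enzyme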
Mtb FBA inh = Mtb FBA enzyme inhibitors, primary screen, biochemical, fluorescence, strain H37Rv; inhibition, % at 1 µM; AID 588726, 2011; purified M. tuberculosis FBA, fluorescence read-out; hit rate 2.3% among 360,000; Fructose-bisphosphate aldolase (Mycobacterium tuberculosis (strain ATCC 25618 / H37Rv)), …
Target sequence (P9WQA3 whole entry, looked up): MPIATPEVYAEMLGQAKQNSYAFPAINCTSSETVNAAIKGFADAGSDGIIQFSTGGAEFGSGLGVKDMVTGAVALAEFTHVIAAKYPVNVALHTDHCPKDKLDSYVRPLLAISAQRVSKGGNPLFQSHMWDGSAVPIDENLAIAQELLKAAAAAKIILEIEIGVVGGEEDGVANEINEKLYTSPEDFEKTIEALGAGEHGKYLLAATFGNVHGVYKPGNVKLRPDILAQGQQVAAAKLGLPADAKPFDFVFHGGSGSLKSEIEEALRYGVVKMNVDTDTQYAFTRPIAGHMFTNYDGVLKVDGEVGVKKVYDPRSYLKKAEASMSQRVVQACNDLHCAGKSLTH
GDH-TPI counter-1 = GDH-TPI coupling enzyme inhibitors, primary screen, artefact control for M. tuberculosis FBA inhibitor project, biochemical, absorbance, full deck; inhibition, % at 4.8 µM; GDH-TPI coupled enzyme counterscreen, NADH absorbance; hit rate 1.2% among 360,000; in the data active = inhibition above about 30%
UGM FP inh = M. tuberculosis UGM enzyme inhibitors, primary screen, biochemical, fluorescence polarization, single point | hit rate 0.06% among 320,000 | purified UGM, fluorescence polarization probe displacement | inhibition, % at 10 µM; in the data active = inhibition above about 10%, passing the limit was not always enough
Mtb FBA confirm = M. tuberculosis aldolase blockers, biochemical, fluorescence, strain H37Rv, confirmation | hit rate 78% among 5,600 | shares compounds with Mtb FBA inh | inhibition, % at 1 µM | AID 651616, 2012 | purified M. tuberculosis FBA, fluorescence read-out
GDH-TPI counter-2 = GDH-TPI coupling enzyme inhibitors, artefact control for M. tuberculosis FBA inhibitor project, biochemical, fluorescence, high throughput; shares compounds with Mtb FBA inh; GDH-TPI coupled enzyme counterscreen; inhibition, % at 1 µM; hit rate 81% among 5,600; AID 652141, 2013; in the data active = inhibition above about 10%
GDH-TPI dose = GDH-TPI coupling enzyme inhibitors, dose response, artefact control for M. tuberculosis FBA inhibitor project, biochemical, fluorescence, IC50; GDH-TPI coupled enzyme assay, artifact counterscreen; IC50, µM; hit rate 79% among 170; AID 652145, 2013; shares compounds with Mtb FBA inh; call rule not given here
Each line names hits and unclear results; the compound was inactive in the other large screens (follow-up assays come after a bar, where shown). Hits are enriched below; roughly 3.5% of the tested compounds scored in any of these assays. Cut-off read from the data, not from the text of the source, unless noted: active = inhibition above about 27%; inactive = the rest.

CCOc1ccc2nc(NCCNC(=O)CC)c(C#N)cc2c1	Mtb FBA inh 43 | Mtb FBA confirm 105 | GDH-TPI counter-2 114
Cc1ccccc1N=Nc1c(N)n[nH]c1N	none (no result: Rv3671c inh)
COc1ccc(OC)c(/C=C/C(=O)N2CCN(S(=O)(=O)c3ccc(C)cc3C)CC2)c1	Mtb FBA inh 29 (no result: UGM FP inh) | Mtb FBA confirm inactive | GDH-TPI counter-2 inactive
O=C(Oc1ccc(Cl)c(Cl)c1)C1=CC=CN2CCS(=O)(=O)N=C12	none
CCC(=O)NCCNc1nc2cc(C)c(C)cc2cc1C#N	Mtb FBA inh 53 | Mtb FBA confirm inactive | GDH-TPI counter-2 inactive
CCN(CC)c1ccc2cc(-c3nc(-c4ccc(OC)cc4)cs3)c(=O)oc2c1	none (no result: Mtb FBA inh, GDH-TPI counter-1)
NC(=O)C1CCN(CC(=O)Nc2ccccc2C(=O)NC2CC2)CC1	none
COc1ccc(-n2c(=S)[nH]c3sc(-c4ccccc4)cc3c2=O)c(OC)c1	none
COC(=O)Cc1c(C)c2ccc(OC3CCCCC3=O)cc2oc1=O (stereo unspecified)	Mtb FBA inh 103 (no result: Rv3671c inh) | Mtb FBA confirm 140 | GDH-TPI counter-2 144
Cc1ccc(CN2CCSc3ccc(C(=O)NCc4cccnc4)cc32)cc1	Mtb FBA inh 69 | Mtb FBA confirm inactive | GDH-TPI counter-2 23
COc1ncccc1-c1nnn(-c2ccc(Cl)nc2)n1	Mtb FBA inh 27 | Mtb FBA confirm active | GDH-TPI counter-2 active
CN(C)c1ccc(-c2ccnc3c2CC(C)(C(=O)NCc2ccco2)O3)cc1 (stereo unspecified)	Mtb FBA inh 31 (no result: Rv3671c inh, UGM FP inh) | Mtb FBA confirm 73 | GDH-TPI counter-2 52
CC(C)(C)N/N=C/c1cc(Cl)cc([N+](=O)[O-])c1O	none
CCc1cc2c(=O)c(-c3cnn(-c4ccccc4)c3)c(C)oc2c(CN2CCCCC2)c1O	Mtb FBA inh 41 | Mtb FBA confirm active | GDH-TPI counter-2 active
CC(=O)Nc1ccc2nc(NC(=O)COc3ccccc3C)sc2c1	none
O=C(NCC1CCCO1)c1cc2ccccc2nc1Cl (stereo unspecified)	none
N#Cc1c(F)cccc1N1CCC(C#N)CC1	Mtb FBA inh 31 | Mtb FBA confirm 154 | GDH-TPI counter-2 115
Cc1cc2oc(=O)c(CC(=O)NCCCO)c(C)c2c2occ(C(C)(C)C)c12	Mtb FBA inh 31 | Mtb FBA confirm 57 | GDH-TPI counter-2 54
CCOC(=O)c1nnc2cc(C)nn2c1C	none
CN(Cc1cn(-c2ccccc2)nc1-c1cc2ccccc2o1)C(=O)CCC(=O)O	Mtb FBA inh 45.5 | Mtb FBA confirm inactive | GDH-TPI counter-2 inactive
Cc1ccn2c(c1)nc(=O)c1cc(S(=O)(=O)N3CCCCC3)ccc12	Mtb FBA inh 54.1 | Mtb FBA confirm 44.9 | GDH-TPI counter-2 39.2
CCCc1cc(=O)oc2cc(OCC(=O)NCC(O)c3ccccc3)ccc12 (stereo unspecified)	none
CCOc1cc(/C=N/NC(=O)c2cccnc2)cc(Br)c1OCC(N)=O	none
CCc1cc(CNC(=O)c2ccc(OC3CCN(C(C)=O)CC3)c(OC)c2)on1	none
CCc1cc(=O)oc2c(C)c(OCC(=O)N3CCC[C@@H]3C(=O)O)ccc12	Mtb FBA inh 58 | Mtb FBA confirm inactive | GDH-TPI counter-2 inactive | GDH-TPI dose 3
O=c1nc2ccc(Cl)cn2c2ccc(S(=O)(=O)N3CCCCC3)cc12	Mtb FBA inh 59.6 | Mtb FBA confirm inactive | GDH-TPI counter-2 inactive
O=S(=O)(c1ccc(Cl)cc1)N1CN2CCN(C2)C1	none
Nc1cc(N)cc(-c2nc3ccccc3[nH]2)c1	none
Cc1cccc(NC(=O)c2cccc(S(=O)(=O)N(C)C3CCCCC3)c2)n1	none (no result: Rv3671c inh, UGM FP inh)
CC(=O)OCC1OC(Sc2cccc3cccnc23)C(OC(C)=O)C(OC(C)=O)C1OC(C)=O (stereo unspecified)	Mtb FBA inh 36 | Mtb FBA confirm active | GDH-TPI counter-2 159
CCOC(=O)C(=O)C1=C(N2CCOCC2)/C(=C\c2ccc(F)cc2)CC1	none
CCc1cccc(C)c1NC(=O)CN(C)S(=O)(=O)c1ccc(-c2ccc(=O)[nH]n2)s1	none
Cc1ccc(C(=O)Nc2nnc(S(=O)(=O)N3CCC(C)CC3)s2)cc1	none
CC1(C(=O)NS(=O)(=O)Cc2cccc(Cl)c2)CCN1C(=O)C1CCCCC1 (stereo unspecified)	none (no result: Rv3671c inh, UGM FP inh)
CCOc1ccc(NC(=O)NNC(=O)c2ccc3ccccc3c2O)cc1	Mtb FBA inh 40 | Mtb FBA confirm 28 | GDH-TPI counter-2 inactive | GDH-TPI dose 5.7
CN(C)c1ccc(-c2ccnc3c2CC(C)(C(=O)NCc2cccs2)O3)cc1 (stereo unspecified)	Mtb FBA inh 40 (no result: Rv3671c inh, UGM FP inh) | Mtb FBA confirm 32 | GDH-TPI counter-2 inactive | GDH-TPI dose 1
Cc1cc2c(SCc3ccccc3Cl)nc(N)nc2nc1C	Mtb FBA inh 86 (no result: Rv3671c inh, UGM FP inh) | Mtb FBA confirm inactive | GDH-TPI counter-2 inactive | GDH-TPI dose 1.3
CCc1cc(=O)oc2cc(OC3CCCCC3=O)ccc12 (stereo unspecified)	Mtb FBA inh 53 | Mtb FBA confirm 192 | GDH-TPI counter-2 164
CC1(C)S[C@@H]2[C@H](NC(=O)[C@H](N)c3ccccc3)C(=O)N2[C@H]1C(=O)OC1OC(=O)c2ccccc21 (stereo partly specified)	Mtb FBA inh 66 | Mtb FBA confirm active | GDH-TPI counter-2 160
CC(=O)Nc1cccc(-c2cn3ccc(C)cc3n2)c1	Mtb FBA inh 49.7 | Mtb FBA confirm active | GDH-TPI counter-2 active
COCCNC(=S)N/N=C(\C)c1ccccc1OC	none
C/C(=N\Nc1ccccn1)c1ccc(S(=O)(=O)NCc2ccco2)cc1	none
O=C(N/N=C/c1c(O)n(CCC2=CCCCC2)c(=S)[nH]c1=O)c1ccccc1	none
S=c1[nH]c(-c2ccccc2)cn1/N=C/c1cccnc1	Mtb FBA inh 33.8 | Mtb FBA confirm 94.2 | GDH-TPI counter-2 84.5
CC1(C)CC(=O)C2=C(C1)Nc1[nH]c(=S)[nH]c(=O)c1C2c1ccccc1 (stereo unspecified)	none
CCc1c(C)nc2[nH]ncn2c1=O	none (no result: Rv3671c inh, UGM FP inh)
Cn1cc(/C=C2\SC(=O)N(c3ccccc3)C2=O)c2ccccc21	none
COCC(O)Cn1ccnc1[N+](=O)[O-] (stereo unspecified)	none (no result: Rv3671c inh, UGM FP inh)
